High-throughput results: PubChem, several laboratories
Rows were chosen to be rich in hits. Some 1.5% of all compounds tested hit in one or more screens of this group.
BCLXL inh = inhibitors of human Bcl-xL. GST-Bcl-xL / FITC-Bim BH3 peptide fluorescence polarization. inhibition, % at 10.9 µM. actives 0.7% (n = 320,000);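 active = inhibition above the mean of all tested compounds plus 3 SD, cutoff set per campaign, cut at about 30% in these data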;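 note: 0% = DMSO wells and 100% = unlabeled Bim-BH3 peptide competitor; inhibitors lower millipolarization by displacing the labeled peptide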
eLon inh = inhibits E. coli Lon protease; purified E. coli Lon protease, fluorescence polarization; inhibition, % at 7.94 µM; actives 0.42% (n = 360,000); P0A9M0; in the data active = inhibition above about 13%, passing the limit was not always enough;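 note: 0% = enzyme with probe and DMSO and 100% = no enzyme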
Target sequence (P0A9M0 whole entry, looked up): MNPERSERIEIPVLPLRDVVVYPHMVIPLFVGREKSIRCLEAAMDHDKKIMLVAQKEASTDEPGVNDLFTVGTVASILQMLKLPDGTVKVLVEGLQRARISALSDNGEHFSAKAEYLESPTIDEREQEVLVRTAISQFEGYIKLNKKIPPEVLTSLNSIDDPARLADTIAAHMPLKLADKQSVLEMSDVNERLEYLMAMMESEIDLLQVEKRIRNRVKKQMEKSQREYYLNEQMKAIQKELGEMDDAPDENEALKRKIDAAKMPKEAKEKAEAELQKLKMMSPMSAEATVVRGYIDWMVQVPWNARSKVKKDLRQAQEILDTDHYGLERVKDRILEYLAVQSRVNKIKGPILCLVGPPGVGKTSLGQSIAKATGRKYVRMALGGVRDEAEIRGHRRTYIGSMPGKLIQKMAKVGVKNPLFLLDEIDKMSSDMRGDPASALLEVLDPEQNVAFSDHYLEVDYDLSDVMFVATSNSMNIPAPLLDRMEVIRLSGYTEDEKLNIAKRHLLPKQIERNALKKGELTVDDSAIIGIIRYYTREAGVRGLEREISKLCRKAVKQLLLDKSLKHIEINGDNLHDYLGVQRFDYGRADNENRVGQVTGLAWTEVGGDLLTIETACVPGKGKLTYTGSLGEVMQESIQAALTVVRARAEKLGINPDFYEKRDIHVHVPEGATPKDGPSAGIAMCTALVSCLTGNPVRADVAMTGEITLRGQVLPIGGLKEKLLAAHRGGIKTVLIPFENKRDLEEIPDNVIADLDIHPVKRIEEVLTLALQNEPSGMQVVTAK
MEX-5 binding = C. elegans MEX-5 TCR-2 RNA binding activity | MEX-5/FITC-TCR2 RNA binding, fluorescence polarization; stronger effect = lower value | activity score (negative = inhibition of binding), % at 10 µM | actives 0.38% (n = 300,000) | Q9XUB2;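 active = inhibition past about -25% in most replicates, and total fluorescence under double the plate's negative control median, limit read from the data; inconclusive = replicates evenly split on the limit, or fluorescence at least double controls; inactive = too little inhibition in most replicates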;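 note: 0% = DMSO and -100% = 5 µM competing unlabeled TCR2 RNA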
EBV gp42 block = blocks Epstein-Barr virus glycoprotein 42 binding. actives 0.42% (n = 220,000). inhibition, % (tested at 21.74 µM). Q1HVG2. Fluorescence polarization binding assay, mP read-out; in the data active = inhibition above about 50%
GLD-1 TGE inh = GLD-1-TGE RNA interaction inhibition (C. elegans); Q17339; purified GLD-1 + fluorescein TGE RNA, fluorescence polarization; inhibition, % at 5.96 µM; actives 0.44% (n = 320,000); AID 2280;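 active = percent inhibition above a per-plate cutoff, the plate mean of test compounds plus 3 SD, cut at about 30% in these data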;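 note: 0% = DMSO wells with GLD-1 and probe and 100% = wells lacking GLD-1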
MCL1-BIM inh = inhibitors of human MCL1 binding to BIM-BH3 peptide; Q07820; GST-MCL1 / FITC-Bim-BH3 fluorescence polarization; inhibition, % at 10.9 µM; actives 0.68% (n = 320,000); AID 2057;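 active = inhibition above the mean inhibition of all tested compounds plus 3 SD, set per campaign, cut at about 40% in these data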;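 note: 0% = DMSO wells and 100% = unlabeled Bim-BH3 peptide control; higher means more loss of mP so more displacement of Bim peptide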
BCLXL inh confirm = Bcl-xL (human) inhibition, MCL1 counter-screen confirmation; shares compounds with MCL1-BIM inh; GST-Bcl-xL / FITC-Bim BH3 peptide FP binding; inhibition, % at 10.9 µM; actives 54% (n = 1,700); AID 2166;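 active = inhibition above a cutoff equal to the mean inhibition of all tested compounds plus 3 SD, cut at about 30% in these data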;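 note: 0% = DMSO wells and 100% = unlabeled Bim BH3 control peptide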
MCL1 BIM confirm = MCL1-BIM-BH3 interaction inhibition, confirmation; shares compounds with MCL1-BIM inh; GST-MCL1 / FITC-Bim-BH3 fluorescence polarization; inhibition, % at 10.9 µM; actives 61% (n = 1,700); AID 2168;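 active = inhibition above the average of all tested compounds plus 3 SD, cut at about 40% in these data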;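 note: 0% = DMSO wells and 100% = unlabeled Bim-BH3 control peptide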
Active calls of the source: *; ? = inconclusive; . = no result shown; + = active, no number; ! = not active in a repeat.

SMILES	BCLXL inh	eLon inh	MEX-5 binding	EBV gp42 block	GLD-1 TGE inh	MCL1-BIM inh	BCLXL inh confirm	MCL1 BIM confirm
Cn1c(CN2CCN(C(=O)COc3ccccc3)CC2)nc2cc([N+](=O)[O-])ccc21	4	-11	1	-5	5	8	.	.
Nc1ccc(Cl)c(Cl)c1	.	-14	.	.	.	.	.	.
O=C1NC(=O)N(c2ccc(Cl)cc2)C(=O)/C1=C\c1ccc(Sc2nc3ccccc3[nH]2)o1	59*	-27	1	-24	-8	74*	30	64*
O=C1C(Cl)=CC(=Nc2ccc(O)cc2)C=C1Cl	29	-4	.	.	1	44*	40*	60*
Oc1c(Br)c(Br)c(Br)c(Br)c1Br	3	0	.	.	10	73*	23	55*
CN1CCC2(CC1)C(C#N)=C(N)NC(S)=C2C#N	42*	-78	-43*!	-2	-78	118*!	90*	104*
N#Cc1ccc(NC(=O)CN2C(=O)NC3(CCCCCCC3)C2=O)cc1Cl	0	0	.	.	0	-6	.	.
C[N+]1=C(/C=C/Nc2ccccc2)C(C)(C)c2ccccc21	4	-1	5	-24	3	11	.	.
O=C1NC(=S)NC(=O)C1=Cc1ccc2c(c1)CCN2CCCCl	29	-11	-1	71*	4	74*	-11	-15
O=C(O)c1cccc2c1NC(C(=O)O)C1CC(Sc3ccccc3[N+](=O)[O-])C(Cl)C21 (stereo unspecified)	62*	15	.	15	14	100*	50*	106*
COc1ccc(OC)c(N2C(=O)NC(=O)/C(=C/c3ccc([N+](=O)[O-])s3)C2=O)c1	26	-7	-42*	1	-2	46*	76*	108*
CN1CC[C@@]2(C)c3cc(O)ccc3N(C)[C@@H]12	.	0	.	.	.	.	.	.
CCN1C(=O)NC(=O)/C(=C\c2cn(CC(=O)N3CCCCC3C)c3ccccc23)C1=O (stereo unspecified)	105*	-37	?	.	-6	81*	162*	+
O=c1ccc2cc(O[C@@H]3O[C@H](CO)[C@@H](O)[C@H](O)[C@H]3O)c(O)cc2o1	.	-2	.	.	.	.	.	.
CN1CCN(c2cccc3c2C(=O)c2ccccc2C3=O)CC1	.	-1	-6	21	.	.	.	.
O=C1NC(=O)N(Cc2ccc(F)cc2)C(=O)/C1=C\c1ccc(N2CCCC2)cc1	-73	-110	2	-18	-35	-98	.	.
c1ccc(CCN2CCCCC2)nc1	.	-9	.	.	.	.	.	.
O=C1C2CCCN2C(c2cccs2)N1c1ccccn1 (stereo unspecified)	3	-4	1	-12	12	4	.	.
CC12CCC3C(CC=C4CC(O)CCC43C)C1CC(=CN1CCOCC1)C2=O (stereo unspecified)	.	0	.	.	.	.	.	.
COc1ccc(OC)c(N2Cc3ccccc3C2=N)c1	0	-9	1	0	2	-1	.	.
COc1ccc2c(c1)C1OCCNC1CC2 (stereo unspecified)	.	-7	.	.	.	.	.	.
CN1/C(=C\C=C\C2=[N+](C)c3ccc4ccccc4c3C2(C)C)C(C)(C)c2ccccc21	190*	.	.	97*	179*	+	166*	200*
CC12CCC(=O)CC1CCC1C2C(=O)CC2(C)C1CCC2(C)O (stereo unspecified)	.	-12	.	.	.	.	.	.
COc1ccc(N2C(=O)NC(=O)/C(=C\c3ccc([N+](=O)[O-])s3)C2=O)cc1	21	-26	-24	4	-4	41*	44*	55*
CC1CN=C(NCCc2ccccc2)S1 (stereo unspecified)	7	-1	1	6	7	7	.	.
SMILES	BCLXL inh	eLon inh	MEX-5 binding	EBV gp42 block	GLD-1 TGE inh	MCL1-BIM inh	BCLXL inh confirm	MCL1 BIM confirm
CC(C)C[C@H]1C(=O)N2CCC[C@H]2[C@]2(O)O[C@](NC(=O)[C@@H]3C=C4c5cccc6[nH]cc(c56)C[C@H]4N(C)C3)(C(C)C)C(=O)N12	149*	92	.	.	118*	+	93*	114*
O=C1C=C2C=C[C@@H]3CC2(O1)[C@H]1CCCCN31	4	-2	.	.	-1	125*	3	4
O=C(c1cccs1)C1CN2CCC1CC2 (stereo unspecified)	2	-6	1	-14	2	3	.	.
Oc1c(Cl)c(Cl)c(Cl)c(Cl)c1Cl	2	7	-2	.	2	53*	11	38
COCCCNC(=O)Cn1cc(/C=C2\C(=O)NC(=O)N(c3ccccc3F)C2=O)c2ccccc21	2	-190	?	.	-22	100*	117*	133*
CC=C(C)C1(CCC)C(=O)NC(=S)NC1=O	.	1	.	.	.	.	.	.
Cc1cc(/C=C2\C(=O)NC(=O)N(Cc3ccccc3)C2=O)c(C)n1C1CC1	-2	-23	-58*	27	0	67*	19	17
Cc1ccc(/C=C2/Sc3ccc(C(=O)N4CCC5(CC4)OCCO5)cc3NC2=O)cc1	106*	17	-29*	.	75*	125*	108*	131*
Nc1cccc(N=Cc2c(O)n(Cc3ccc(F)cc3)c(=O)[nH]c2=O)c1	66*	-25	0	-18	-63	84*	16	2
CN(C)[C@@H]1C(=O)C(C(N)=O)=C(O)[C@@]2(O)C(=O)C3=C(O)c4c(O)cccc4[C@@](C)(O)C3C[C@@H]12 (stereo partly specified)	25	-7	-9	.	2	51*	17	26
O=C1NC(=O)N(c2ccccc2F)C(=O)/C1=C/c1ccc(Sc2nc3ccccc3[nH]2)o1	54*	-49	.	-67	1	59*	41*	66*
Cc1cc(C)c(S(=O)(=O)N2Cc3ccccc3-n3nncc3C2)c(C)c1	.	-2	.	.	.	.	.	.
O=C(c1ccc2nc(-c3ccco3)c(-c3ccco3)nc2c1)N1CCC2(CC1)OCCO2	52*	0	.	-9	22	69*	34*	39
COc1ccc(C(=O)OCC2CN2c2cccc([N+](=O)[O-])c2)cc1 (stereo unspecified)	.	-5	.	.	.	.	.	.
COc1ccc2c(c1O)-c1c(OC)c(OC)cc3c1[C@H](C2)N(C)CC3	8	-3	.	.	-1	3	.	.
CCN1/C(=C\C=C\C2=[N+](CC)c3ccccc3C2(C)C)C(C)(C)c2ccccc21	+	+	?	7	+	+	+	+
